Where a name gives a salt, the structure may show the parent alone.
Legend:
Conditions in all cases: 20 µM; incubation time: 27 h, anaerobic, 37 °C;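 for the amine columns active = adjusted P below 0.05 in both replicates with a change the same way and a mean fold change under 0.8 or over 1.25; inactive = the rest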
[1] = system: Clostridium sporogenes DSM 1664; experiment: growth (OD595) fold change vs plate DMSO controls (fold change (ratio)); higher = more growth
In short: (§1)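 Shaken 96-well cultures in mGAM, grown anaerobically for 27 h at 37 °C, were read at 595 nm. OD came from blank-subtracted readings, corrected for background with 20 µM compound solutions in water and scaled by a calibration factor of 5. Growth is the fold change versus the plate's median DMSO control. Values average 2 biological replicates, and any fold change above 1.5 is NA.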

Escherichia coli IAI1 [2] = experiment: as above
In short: as §1

[3] = system: Klebsiella aerogenes DSM 30053; experiment: as above
In short: as §1

[4] = system: Ruminococcus gnavus DSM 108212; experiment: as above
In short: as §1

[5] = system: Klebsiella aerogenes DSM 30053; experiment: fold change of Histamine concentration vs plate DMSO controls (fold change (ratio)); higher = more amine produced, active = hit call of the paper (significant change in both replicates, either direction)
In short: (§2)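 Each value is the fold change relative to DMSO-only wells on the same plate. Four gut bacterial strains were grown anaerobically in mGAM at 37 °C for 27 h in 80 µL wells, starting at OD 0.1 before a 1:1 dilution, with compounds at 20 µM final (sweeteners 50 µM). Whole cultures were extracted with cold acetonitrile/methanol containing 0.1% formic acid, centrifuged, and amines were quantified by LC–triple-quadrupole MS (dynamic MRM) against external calibration curves with within-batch drift correction. Values are means of 2 biological replicates.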

[6] = system: Clostridium sporogenes DSM 1664; experiment: fold change of Tryptamine concentration vs plate DMSO controls (fold change (ratio)); higher = more amine produced, active = hit call of the paper (significant change in both replicates, either direction)
In short: as §2

[7] = system: Ruminococcus gnavus DSM 108212; experiment: as above
In short: as §2

Escherichia coli IAI1 [8] = experiment: fold change of Putrescine concentration vs plate DMSO controls (fold change (ratio)); higher = more amine produced, active = hit call of the paper (significant change in both replicates, either direction)
In short: as §2

[9] = system: Klebsiella aerogenes DSM 30053; experiment: as above
In short: as §2

Escherichia coli IAI1 [10] = experiment: fold change of Cadaverine concentration vs plate DMSO controls (fold change (ratio)); higher = more amine produced, active = hit call of the paper (significant change in both replicates, either direction)
In short: as §2

[11] = system: Klebsiella aerogenes DSM 30053; experiment: as above
In short: as §2

[12] = system: Ruminococcus gnavus DSM 108212; experiment: fold change of 2-Phenylethylamine concentration vs plate DMSO controls (fold change (ratio)); higher = more amine produced, active = hit call of the paper (significant change in both replicates, either direction)
In short: as §2

SMILES | growth [1] | growth (Escherichia coli IAI1 [2]) | growth [3] | growth [4] | fold change of Histamine concentration [5] | fold change of Tryptamine concentration [6] | fold change of Tryptamine concentration [7] | fold change of Putrescine concentration (Escherichia coli IAI1 [8]) | fold change of Putrescine concentration [9] | fold change of Cadaverine concentration (Escherichia coli IAI1 [10]) | fold change of Cadaverine concentration [11] | fold change of 2-Phenylethylamine concentration [12]
CN(C)[C@@H]1C(=O)C(C(N)=O)=C(O)[C@@]2(O)C(=O)C3=C(O)c4c(O)cccc4[C@@](C)(O)[C@H]3C[C@@H]12 [Tetracycline hydrochloride] | 0.00861 | 0.0722 | 0.0623 | 0.735 | 0.0521 (active) | 0.024 (active) | 0.799 (inactive) | 0.291 (inactive) | 0.481 (inactive) | 0.148 (active) | 0.411 (inactive) | 0.86 (inactive)
CNC(=O)CSP(=S)(OC)OC | 0.992 | 1.06 | 1 | 0.99 | 1.07 (inactive) | 1.01 (inactive) | 1.13 (inactive) | 0.998 (inactive) | 0.888 (inactive) | 1.01 (inactive) | 1.12 (inactive) | 1.43 (inactive)
O=C(NCCc1ncc(C(F)(F)F)cc1Cl)c1ccccc1C(F)(F)F | 1.04 | 1.04 | 1.16 | 1.22 | 0.918 (inactive) | 0.969 (inactive) | 1.04 (inactive) | 0.983 (inactive) | 1.03 (inactive) | 0.972 (inactive) | 1.04 (inactive) | 1.02 (inactive)
CN(C)C(=O)Oc1cccc([N+](C)(C)C)c1 [Neostigmine bromide] | 0.939 | 0.975 | 1.01 | 0.886 | 0.992 (inactive) | 1.07 (inactive) | 1.03 (inactive) | 0.992 (inactive) | 0.998 (inactive) | 1.02 (inactive) | 1 (inactive) | 1.01 (inactive)
Cc1ccc(/N=C/N(C)/C=N/c2ccc(C)cc2C)c(C)c1 | 0.953 | 1.05 | 1.03 | 1.06 | 1.03 (inactive) | 0.98 (inactive) | 0.939 (inactive) | 0.981 (inactive) | 1.01 (inactive) | 1.01 (inactive) | 0.991 (inactive) | 0.926 (inactive)
CC(Cc1ccc(O)cc1)NCC(O)c1cc(O)cc(O)c1 (stereo unspecified) [Fenoterol hydrobromide] | 1 | 1 | 1.01 | 1.21 | 1.06 (inactive) | 0.982 (inactive) | 1.04 (inactive) | 1.02 (inactive) | 1.04 (inactive) | 0.983 (inactive) | 0.991 (inactive) | 1.04 (inactive)
CSc1nc(NC(C)C)nc(NC(C)C)n1 | 0.932 | 1.01 | 1.02 | 0.973 | 0.971 (inactive) | 0.943 (inactive) | 0.955 (inactive) | 0.946 (inactive) | 1.04 (inactive) | 1.01 (inactive) | 1.03 (inactive) | 1 (inactive)
CCC(CC)Nc1c([N+](=O)[O-])cc(C)c(C)c1[N+](=O)[O-] | 1.11 | 1.01 | 0.983 | 1.02 | 1.07 (inactive) | 1.04 (inactive) | 0.998 (inactive) | 0.991 (inactive) | 1.01 (inactive) | 1.01 (inactive) | 0.992 (inactive) | 1.01 (inactive)
CCNC(=O)NC(=O)/C(C#N)=N/OC | 1.09 | 1.08 | 1 | 1.05 | 0.937 (inactive) | 0.956 (inactive) | 1 (inactive) | 1.05 (inactive) | 1.02 (inactive) | 1.06 (inactive) | 1.02 (inactive) | 1.02 (inactive)
N#Cc1sc2c(=O)c3ccccc3c(=O)c=2sc1C#N | 1.14 | 1.02 | 0.963 | 1.01 | 0.994 (inactive) | 0.877 (inactive) | 0.906 (inactive) | 1.02 (inactive) | 1.01 (inactive) | 1.02 (inactive) | 0.992 (inactive) | 0.827 (inactive)
COP(=S)(OC)Oc1nc(Cl)c(Cl)cc1Cl | 1.02 | 0.989 | 1.02 | 1.01 | 1.03 (inactive) | 0.986 (inactive) | 0.898 (inactive) | 0.986 (inactive) | 1.02 (inactive) | 0.99 (inactive) | 0.991 (inactive) | 0.866 (inactive)
CCC1(c2cccc(O)c2)CCCCN(C)C1 (stereo unspecified) [Meptazinol hydrochloride] | 0.881 | 1.03 | 1.02 | 1.01 | 0.983 (inactive) | 1.06 (inactive) | 0.997 (inactive) | 1.03 (inactive) | 1 (inactive) | 1.01 (inactive) | 1.01 (inactive) | 0.997 (inactive)
CC(=NC#N)N(C)Cc1ccc(Cl)nc1 | 0.969 | 0.971 | 0.989 | 1.13 | 1.02 (inactive) | 0.985 (inactive) | 1.02 (inactive) | 1.02 (inactive) | 0.979 (inactive) | 1.01 (inactive) | 0.992 (inactive) | 1.05 (inactive)
